Test results: PubChem BioAssay AID1851 (National Center for Advancing Translational Sciences (NCATS), 2009)
Screen size: about 16,000 compounds; about 2,600 (16%) were called active. Not shown: some 20% with an inconclusive outcome. Calls come from the whole dose curve; as a rule, active = well fitted curve in the direction sought with a large enough effect; inconclusive = small, poorly fitted or top-dose-only effect, or effect the other way; inactive = no such curve, though single readings can be large or run the other way. Not all results are given here. Peptide text beside a SMILES is read from it. * marks the point of attachment. PhAc = O=C(Cc1ccccc1)*; OBn = c1ccc(CO*)cc1

The compounds below were run against Cytochrome P450 2D6 (Homo sapiens) (UniProt P10635) (assay: Cytochrome panel assay with activity outcomes). Conditions: recombinant CYP, pro-luciferin dealkylation, luminescence, p450-cyp2d6; series mostly up to 57.1 µM; activity, negative = inhibition: at the top concentration.
% is set by controls: 0 for no effect and ±100 for the full control effect.

Cytochrome P450 2D6 (Homo sapiens), sequence (P10635 whole entry, looked up): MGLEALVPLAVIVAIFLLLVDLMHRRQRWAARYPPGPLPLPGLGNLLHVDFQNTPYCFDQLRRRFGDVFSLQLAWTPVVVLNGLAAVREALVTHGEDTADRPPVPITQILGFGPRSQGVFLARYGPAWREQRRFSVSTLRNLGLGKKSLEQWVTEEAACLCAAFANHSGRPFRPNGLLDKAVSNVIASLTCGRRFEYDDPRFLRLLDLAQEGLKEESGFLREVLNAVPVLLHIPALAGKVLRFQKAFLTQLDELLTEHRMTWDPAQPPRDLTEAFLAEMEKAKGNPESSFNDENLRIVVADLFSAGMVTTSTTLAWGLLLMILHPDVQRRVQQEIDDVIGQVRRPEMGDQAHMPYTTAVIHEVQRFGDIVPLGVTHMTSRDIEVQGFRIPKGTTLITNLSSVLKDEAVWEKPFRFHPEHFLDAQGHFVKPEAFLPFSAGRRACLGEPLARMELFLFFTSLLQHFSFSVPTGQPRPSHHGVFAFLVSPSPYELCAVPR

activity, negative = inhibition, inactive:
CN(Cc1ccco1)c1ncncc1-c1cccc(C#N)c1 -15%
O=C(N/N=C/c1cccc(Oc2ccccc2)c1)c1cccc(Br)c1 -25.9%
Cc1ccc(C2=Nc3ccccc3S[C@@H](c3cccc([N+](=O)[O-])c3)C2)cc1 4.11% [at 11.4 µM]
CCOc1ccc(NC(=S)NC(=O)/C=C/c2ccc(C)cc2)c([N+](=O)[O-])c1 18.9%
COC(=O)C/C=C\[C@@H](C)[C@@H]1C=C[C@H](OC(C)=O)[C@H](COC(C)=O)O1 13.8% [at 11.4 µM]
CCCCNc1ccc(C(=O)OCCOCCOCCOCCOCCOCCOCCOCCOCCOC)cc1 -0.114% [at 25.6 µM]
CC1(C)C(=O)C(c2ccccc2)=C2CN3C(=O)N(CCc4ccccc4)C(=O)C3(Cc3ccccc3)C=C21 (stereo not drawn) -0.396%
COc1ccc(NC(=O)CC#N)cc1OC -8.73%
O=C(Nc1ccccc1[N+](=O)[O-])C1C(c2ccccc2)=C1c1ccccc1 15.3%
CCn1ncc(/C=C/C(=O)NCc2cn(C)nc2C)c1C 12.8%
COc1ccc(-c2nc3cnc(OC)nc3n(C)c2=O)cc1 -0.979%
COC(=O)C(NNc1ccccc1)(NC(=O)c1ccccc1F)C(F)(F)F (stereo not drawn) -16.1%
COc1ccc(Oc2nc(C)cc(C)c2S(C)(=O)=O)cc1 -6.85%
CCc1ccc(CN(C(=O)c2cc3ccccc3oc2=O)C2CCS(=O)(=O)C2)cc1 (stereo not drawn) -3.54%
COc1cccc(Nc2ncc3nc(-c4cccs4)c(=O)n(-c4ccccc4)c3n2)c1 4.06%
Cc1ccc(SCc2nnc(NC(=O)c3ccccc3)s2)cc1 2.7%
COc1ccccc1CNC(=O)CCN1C(=O)COc2ccc(C)cc21 -7.37%
Cc1nc2c(ccc3nc(NC(=O)c4ccc(S(=O)(=O)N(C)C)cc4)sc32)s1 -2.32%
CNc1ccnc(-c2ccccc2C(F)(F)F)n1 -1.5%
COc1ccc(Cc2nc3ccc(S(=O)(=O)N4CCOCC4)cc3[nH]2)cc1OC -0.602%
O=C(O)c1c[nH]c2cc(OCc3ccccc3)ccc2c1=O 4.69% [at 11.4 µM]
COc1ccc(Nc2ncc(C(=O)N3CCN(Cc4ccccc4)CC3)c3ccccc23)cc1 -6.13%
CN1c2ccccc2C(C)(C)C12C=Nc1c(cc(N3CCOCC3)c3ccccc13)O2 (stereo not drawn) -25.9%
CCOc1cc2[nH]c(=S)n(CCC(=O)N3CCc4ccccc4C3)c(=O)c2cc1OCC 41.2%
COCC(=O)N1CCC2(CC1)CCN(c1ccccn1)CC2 -2.48%
COc1cccc(Nc2ncc3ncc(=O)n(C)c3n2)c1 -4.79%
Cc1ccc(C(=O)C(OC(=O)COc2ccccc2C)c2ccccc2)cc1 (stereo not drawn) -11.8%
O=C(CCC(=O)OCc1ccc(C(=O)Oc2ccccc2)cc1)Nc1cccc2ccccc12 -18%
O=C(CNC(=O)Cc1ccccc1)NCC(=O)OCc1ccccc1 (PhAc-Gly-Gly-OBn) -13.3%
Cn1c(CNS(=O)(=O)c2ccc(F)cc2)n[nH]c1=S -1.79%
CC(CCc1ccccc1)NC(=O)C(=O)NCCO (stereo not drawn) 22.2%
Cc1ccccc1C(=O)c1c[nH]c(C(=O)NCC2CCCO2)c1 (stereo not drawn) 28.3%
CCOC(=O)CCN1C(=O)[C@H]2[C@H]3[C@H](O)[C@H](O)C/C(=N/OC[C@@H](O)COCc4ccco4)[C@H]3CC[C@@H]2C1=O 8.09% [at 11.4 µM]
O=C(O)CCSC1=NCCN1 15.4% [at 11.4 µM]
CO[C@H]1COC(=O)C/C=C\[C@@H](C)[C@H](OC)COC(=O)[C@H]2CCCN2C(=O)C/C=C\[C@@H]1C 18.5% [at 11.4 µM]
C=C(CC1([C@@H](NP(=O)(c2ccccc2)c2ccccc2)[C@H]2C[C@@H]2CCN(C(=O)OCC)S(=O)(=O)c2ccc(C)cc2)CC1)c1ccccc1 -3.76%
CC(C)[C@H]1C(=O)C(C(N)=O)=C(O)[C@]2(O)C(=O)C3=C(O)c4c(O)ccc(N(C)C)c4C[C@H]3C[C@@H]12 -0.683%
Cc1ccc(N2C(=O)CSC2c2cccnc2)cc1F (stereo not drawn) -6.23%
Cn1c(=O)c(CCc2ccccc2)nc2cnc(Nc3ccccc3)nc21 -1.73%
C[C@@]1(C(NC(=O)c2ccc(-c3ccccc3)cc2)c2ccc(Cl)cc2)C[C@H]1C1CCCCC1 (stereo partly drawn) 3.15%
CN(CCO)Cc1ncccc1O -1.69% [at 11.4 µM]
O=C(Nc1ccccc1C(=O)O)c1ccc2ccccc2n1 18.1%
C=CCOc1ccc2cccc(/C=N/NC(=O)c3cc4cc([N+](=O)[O-])ccc4s3)c2c1 -6.69%
O=C(NNC(=O)c1ccncc1)c1ccncc1 -4.63% [at 11.4 µM]
CCN1C(=O)C2(SC(NC(C)=O)=NN2C(C)=O)c2cc(C)ccc21 (stereo not drawn) 12.7%
COc1ccc(C2C(C(=O)N3CCOCC3)CCC(=O)N2c2ccc(OC)cc2)cc1 (stereo not drawn) 8.66%
CCCS(=O)(=O)N1CCCC(C(=O)NCc2cccnc2)C1 (stereo not drawn) -1.8%
CN(C)c1oc(-c2ccccc2)nc1C#N -12.9%
O=S(=O)(c1ccccc1)N1CCC2(CCN(C(c3ccccc3)c3ccccc3)CC2)CC1 -11.1%

AC50, active:
Cc1c(NCc2cc(Cl)ccc2O)c(=O)n(-c2ccccc2)n1C 6.31 µM
COc1ccccc1-c1nccc(NCc2ccccc2)n1 3.98 µM
O=C(CSCc1ccc(Cl)cc1)Nc1nccs1 5.62 µM
O=C(Nc1ccc(S(=O)(=O)N2CCCC2)cc1)c1ccc(CN2CCOCC2)cc1 5.01 µM
CCOc1ccc(NC2=NCC(=O)N2Cc2cccs2)cc1 7.08 µM
COc1ccc(-c2cc(=O)c3c(O)cc(O)cc3o2)cc1 12.6 µM
CN(C)c1ccc(N=C/C=C2\N(C)c3ccccc3C2(C)C)cc1 2.24 µM
CN1CCN(CCc2ccc(Cl)c(Cl)c2)CC1 12.6 µM
Cc1noc(C)c1-c1ccc2ncnc(NCc3cccs3)c2c1 20 µM
Cc1[nH]nc(-c2ccc(OCc3cnn(-c4ccccc4)c3)cc2O)c1Oc1ccc(F)cc1 7.08 µM
Cc1ccccc1-c1cncnc1NCc1ccccc1 12.6 µM
O=C1C(=O)N(Cc2ccc(Cl)c(Cl)c2)c2ccccc21 3.98 µM

AC50, inactive:
O=C(CSc1nc2ccccc2c(=O)n1Cc1ccccc1)NCc1ccco1
C[n+]1cc(-c2ccccc2)n2c1CCCCC2
